Most compounds without a hit are left out; they make up all but 2.1% or so of the library.
Abeta rescue = qHTS for compounds that reverse cellular toxicity of Amyloid beta (A-beta) peptide in yeast: Primary Screen; yeast expressing A-beta42, growth rescue, OD600, 48 h; response scale: 0% DMSO, 100% iron-clioquinol control; Potency, µM (series often up to 46.1 µM), hits mostly activators; 410,000 compounds, 0.063% hits; note: nearly all actives have a fitted effect of over 55% in size
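Yeast A-beta toxicity model in growth medium with pinned compounds, 48 h at 30 C; growth read as absorbance at 600 nm. Normalized to FeCl3/clioquinol equimolar mix (positive) and DMSO (negative).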
FUS yeast rescue = qHTS for Suppressors of FUS Proteinopathy: Primary screen using FUS-linked yeast assay; S. cerevisiae FUS-expressing, growth rescue, OD600, 24 h; Potency, µM (series often up to 76.6 µM), actives largely listed as activators; 390,000 compounds, 0.24% hits; AID 1347120, 2019;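 note: plate controls were DMSO vehicle for no effect and reference control for full effect; nearly all actives have a fitted effect of over 55% in size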
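Cultures pregrown in 2.5% raffinose medium are shifted to minimal medium containing 2% galactose to express toxic FUS. Compounds are tested at several concentrations. After 24hr at 30C, growth is quantified at 600 nm absorbance.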
TDP43 rescue = qHTS of TDP-43 Inhibitors; TDP-43 expressing yeast growth rescue, BacTiter-Glo, 24 h; 410,000 compounds, 1.8% hits; Potency, µM (doses to about 46.1 µM), without a hit: at the top dose growth rescue (activation), usual class: activators; note: % of control where 0% means no effect; nearly all actives have a fitted effect of over 50% in size
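Yeast cells expressing TDP-43 under galactose induction are exposed to compounds for 24 hr at 30 deg C. BacTiter-Glo luminescence measures growth, so protective compounds score as activators.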
aSyn rescue = qHTS of alpha-syn Inhibitors; AID 652106, 2013; Yeast expressing alpha-synuclein, growth rescue, BacTiter-Glo, 24 h; 370,000 compounds, 0.14% hits; Potency, µM (titrated, usually from 46.1 µM), without a hit: at the highest dose growth rescue (activation), usual class: activators; note: % of control where 0% means no effect; nearly all actives have a fitted effect of over 65% in size
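Galactose-induced alpha-syn yeast (OD600=0.02, raffinose-pregrown) + pinned cpd, 24 hr, 30 deg C; growth by BacTiter-Glo luminescence. Growth restoration scores as activation.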
Active calls of the source: *; i = inactive; ? = inconclusive; . = no result shown; [ ] = dose if it differs, or a comment. Calls come from the whole dose curve; as a rule, active = well fitted curve in the direction sought with a large enough effect; inconclusive = small, poorly fitted or top-dose-only effect, or another doubt; inactive = no such curve, though single readings can be large; an effect the other way counts as inactive or inconclusive. Potency is the fitted concentration of half-maximal effect.

SMILES	Abeta rescue	FUS yeast rescue	TDP43 rescue	aSyn rescue
Cc1ccc(Cl)c2sc(NC(=O)C3=COCCO3)nc12	i	i	11.2µM*	-7.0%
Cc1cc(N)n2ncc(-c3ccc(F)cc3)c2n1	i	i	18.9%	2.8%
COc1ccc(NC(=O)CC2(CC(=O)O)CCCC2)cn1	i	i	12.6µM*	3.6%
CCc1ccc(CNC(=O)CCc2c(C)nn(-c3ccc(N4CCCCC4)nn3)c2C)cc1	i	i	0.0%	.
CCCCCCCCN1C(=O)[C@H](CC(=O)NCCC(C)C)C[C@@]2(C(=O)OCC)CCCC=C12	i	?	-12.4%	-1.1%
COc1ccc(-c2noc(-c3cc(C(C)C)[nH]n3)n2)cc1	?	i	20µM*	.
Cc1ccc2nc(N3CCN(c4cccc(C)c4C)CC3)c3nncn3c2c1	i	i	19.8%	.
NC(=O)/C=C/C(=O)Nc1ccc(Cl)cc1	i	i	20µM*	14.8%
COC(=O)c1ccccc1NC(=S)NC(=O)c1ccccc1	i	i	?	-14.7%
S=C(NCc1ccc(Cl)cc1)Nc1ccccc1	12.6µM*	i	?	8.8%
CC(C)c1nc2sc3c(=O)[nH]cnc3c2c2c1CCC2	i	i	22.3%	1.7%
Nc1ccccc1C(=O)Nc1cccc2ccccc12	i	i	14.1µM*	-3.3%
CN1C(=O)CC(c2ccco2)Sc2ccccc21 (stereo unspecified)	i	?	2.9%	-0.6%
CCc1ccccc1OCC(=O)Nc1ccc(F)c(S(=O)(=O)N2CCOCC2)c1	i	i	15.8µM*	7.0%
CC1(C(=O)NCc2ccc3c(c2)OCO3)CCN1C(=O)C1(c2ccc(Cl)cc2)CC1 (stereo unspecified)	i	i	25.1µM*	8.0%
CS(=O)(=O)N1CCN(c2nc(-c3cccs3)nc3ccccc23)CC1	.	.	.	0.9%
CNc1cncc(-c2c(OC)cccc2OC)n1	i	i	3.8%	-4.0%
Cc1cccc(C)c1NC(=S)N(Cc1ccccc1)Cc1cccs1	i	i	35.5µM*	23.3%
Fc1cc(Br)ccc1NC(=S)Nc1ccccc1	i	.	?	-8.1%
CC(=O)N1[C@@H](CO)[C@@H](c2ccc(-c3cccc(F)c3)cc2)[C@@H]1CNCC1CCC1	.	i	.	.
Cc1cc(N/N=C\c2ccccc2)nc(-c2ccccc2O)n1	i	i	26.2%	-9.9%
S=C(NCc1ccccc1)C(=S)NCc1ccccc1	8.91µM*	i	18.8%	-31.2%
O=C(OCc1csc(-c2ccccc2)n1)c1ccc(O)cc1	i	i	10µM*	-7.8%
COC(=O)[C@]1(C#N)CC(=O)N(Cc2ccc(Cl)cc2)[C@@H]1c1ccccc1	.	i	.	.
CCn1c2ccccc2c2cc(NC(=O)c3cc4c(C)nn(-c5ccccc5)c4s3)ccc21	.	i	.	.
SMILES	Abeta rescue	FUS yeast rescue	TDP43 rescue	aSyn rescue
Oc1ccccc1Cc1c(O)ccc2ccccc12	i	i	15.8µM*	18.4%
Cc1oc(-c2cccc(Br)c2)nc1Cn1c(SCc2cccc(F)c2)nc2cccnc21	?	i	28.2µM*	.
COc1ccccc1NC(=S)NCCSc1ccc(Cl)cc1	i	.	0.0%	-8.2%
CC(C)CNc1ncnc2oc(-c3ccco3)c(-c3ccco3)c12	.	.	.	8.3%
O=C1CSc2ccc(C(=O)N3CCCC(C(=O)N4CCOCC4)C3)cc2N1 (stereo unspecified)	.	i	.	.
CCCCNc1ncnc2c1cnn2-c1ccc(C)cc1C	i	i	12.6µM*	-10.3%
C[C@@H]1CC2[C@@H]3CC[C@H]4CC(=O)CC[C@]4(C)C3=CC[C@]2(C)[C@@]1(O)C(=O)CO (stereo partly specified)	i	i	10µM*	15.3%
CC(C)C[C@H]1COc2cc(Br)ccc2S(=O)(=O)N1Cc1cn(Cc2ccco2)nn1	.	i	.	.
O=C(CSC1CC(=O)N(CCc2ccccc2)C1=O)Nc1cccc(Cl)c1 (stereo unspecified)	i	i	17.8µM*	13.2%
CCOC(=O)c1cc(-c2ccccc2)n(CC(=O)Nc2ccccc2OCC)c1C	i	i	8.1%	.
O=C(COC(=O)/C=C/c1ccccc1)NCc1ccco1	i	i	5.1%	-4.3%
O=S(=O)(c1cccc(-c2csc(N/N=C/c3ccco3)n2)c1)N1CCOCC1	i	?	15.8µM*	1.9%
O=S(=O)(Nc1cccc2c1CCCC2)c1cccc(C(F)(F)F)c1	?	i	25.1µM*	?
CC(=O)N1CCN(C(=O)c2ccc(-n3c(C)ccc3C)cc2)CC1	i	.	19.6%	2.1%
CCn1c(=O)n2n(c1=O)[C@H]1C[N+](Cc3ccc4c(c3)OCO4)=C(N)NC1=C(C)C2	.	i	.	.
CC(C)(C)OC(=O)NCCCC[C@H](NC(=O)c1nc[nH]c1C(=O)NC1CCN(C(=O)OC(C)(C)C)CC1)C(=O)OC(C)(C)C	i	14.1µM*	15.2%	-9.5%
Brc1cccc[n+]1Cc1ccccc1C[n+]1ccccc1Br	.	.	.	-6.3%
COc1cc2ccccc2cc1C(=O)N1CCN(c2ccccc2O)CC1	i	?	12.6µM*	0.5%
O=[N+]([O-])c1ccc(/C=C/c2cc(Cl)nc3ccccc23)cc1	.	.	.	4.0%
CCOc1ccc(-n2c(COc3ccccc3)nnc2SCC(=O)Nc2ccc(OCc3ccccc3)cc2)cc1	.	i	.	.
COc1ccc(Cl)cc1NC(=O)Cn1cc(C(=O)c2ccc(C)cc2)c(=O)c2ccc(C)nc21	i	i	0.3%	.
COc1ccc(CC(=O)NC2CCCc3ccccc32)cc1 (stereo unspecified)	i	i	17.8µM*	-1.2%
CC1CC(C)CN(C(=O)c2ccc3c(c2NCCO)C(=O)c2ccccc2C3=O)C1 (stereo unspecified)	i	i	17.8µM*	-0.8%
CSc1ccc(-c2cc3c(c4c2ccn4C)C2CCC3O2)cc1 (stereo unspecified)	i	i	25.1µM*	?
COc1ccc([C@H]2OC(=O)C[C@@H]2C(=O)N2CCN(c3ccccc3Cl)CC2)cc1OC	.	i	.	.
SMILES	Abeta rescue	FUS yeast rescue	TDP43 rescue	aSyn rescue
CC(C)CC1C(=O)N(Cc2cn(CCC3OCCCO3)nn2)CCS(=O)(=O)N1Cc1ccc(-c2ccccc2)cc1 (stereo unspecified)	i	?	-15.0%	-3.3%
O=[N+]([O-])c1cc(C(F)(F)F)ccc1NCC1CCCO1 (stereo unspecified)	i	i	14.1µM*	4.7%
COc1ccc(-c2cncnc2-c2ccc(OC)cc2O)cc1	i	i	16.0%	-1.5%
O=C1CCC(=O)N1c1ccc(NCc2ccccc2Cl)c([N+](=O)[O-])c1	i	i	22.4µM*	7.4%
COc1ccc(Nc2nc(N)nc(CSc3nc4cc(OC)ccc4s3)n2)cc1	i	?	20µM*	.
COc1nnc(-c2ccc(N3CCCCC3)c(NC(=O)C3CCCCC3)c2)c2ccccc12	i	.	-21.7%	0.2%
Cc1ccc(-n2c(SCC(=O)Nc3ccc(OCc4ccccc4)cc3)nnc2-c2ccccc2)cc1	.	i	.	.
